Screening data from PubChem.
Rows were chosen to be rich in hits. Some 10% of all compounds tested hit in one or more screens of this group.
JMJD2A Tudor: blocks the human JMJD2A Tudor domain | AID 504339 | hit rate 4.4% among 390,000 | Potency, µM (titrated, usually from 114 µM), inactives show at the top dose activity change, negative = inhibition, most hits filed as inhibitors | AlphaScreen JMJD2A-Tudor / H3K4me3 peptide binding | O75164; also: % is scaled to controls: 0 for no effect and ±100 for the full control effect; nearly all actives have a fitted effect of over 50% in size
G9a block: G9a (human) methyltransferase inhibition; Potency, µM (series often up to 102 µM), without a hit: at the highest dose activity, negative = inhibition, actives largely listed as inhibitors; G9a H3K9 monomethylation, AlphaScreen, 2 h; hit rate 8.8% among 350,000; also: % is scaled to controls: 0 for no effect and ±100 for the full control effect; nearly all actives have a fitted effect of over 75% in size
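Readings reflect AlphaScreen signal from monomethyl-H3K9 antibody detection. HMT at 20 nM; substrate b-H3K9 500 nM; cofactor SAM 20 uM; 2 h RT reaction; compounds tested as titrations in qHTS with 15 min preincubation.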
GLS inhibitor: glutaminase GLS (human) inhibition | GLS enzymatic activity, qHTS titration | hit rate 0.21% among 410,000 | Potency, µM (titrated, usually from 45.5 µM), inactives show top-dose activity change, negative = inhibition, hits mostly inhibitors | O94925; also: % is scaled to controls: 0 for no effect and ±100 for the full control effect
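Enzyme dispensed in phosphate buffer (45 mM, pH 8.2, 0.02% Tween-20), compounds pinned in, then 1 mM L-glutamine solution and the glutamate oxidase–HRP–Amplex Red mix added; fluorescence read immediately and again after 30 min at room temperature.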
HP1b binding inh: inhibitors of HP1-beta chromodomain binding to methylated histone tails; Potency, µM (top dose mostly 114 µM), for inactives: at the top dose activity change, negative = inhibition, most hits filed as inhibitors; hit rate 0.56% among 390,000; AlphaScreen HP1-beta / biotin-H3K9me3 peptide binding; AID 540317; also: nearly all actives have a fitted effect of over 70% in size
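AlphaScreen: HP1-beta (50 nM) preformed 30 min with biotin-H3(1-18)K9me3 peptide (50 nM) in PBS pH 7.4, 0.01% Tween-20. Compound added for 30 min at RT, then streptavidin donor/nickel chelate acceptor beads (10 ug/mL) for 30 min.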
L3MBTL1 block: blocks human L3MBTL1; hit rate 0.66% among 230,000; AID 485360; Potency, µM (top dose mostly 57.1 µM), without a hit: at the top dose activity, negative = inhibition, most hits filed as inhibitors; Q9Y468; AlphaScreen L3MBTL1–H3K9me1 peptide binding; also: % is scaled to controls: 0 for no effect and ±100 for the full control effect; nearly all actives have a fitted effect of over 60% in size
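L3MBTL1 50 nM + b-AHA-H3(1-15)K9me1 75 nM, 30 min RT; compound added, 30 min RT; streptavidin donor/Ni-chelate acceptor beads 10 ug/mL each final, 30 min RT dark; AlphaScreen read.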
BAZ2B block: inhibitors of human BAZ2B bromodomain; Q9UIF8; hit rate 4.4% among 360,000; Potency, µM (series often up to 114 µM), without a hit: top-dose activity change, negative = inhibition, usual class: inhibitors; AlphaScreen BAZ2B-H3K14Ac peptide displacement; AID 504333; also: % is scaled to controls: 0 for no effect and ±100 for the full control effect; nearly all actives have a fitted effect of over 60% in size
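AlphaScreen displacement of biotin-H3(5-23)K14Ac peptide (50 nM final) from BAZ2B (50 nM final) in PBS pH 7.4, 0.01% Tween-20; complex preformed 30 min RT, then compounds (top 110 uM) 30 min RT, beads 20 min dark.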
* = called active by the depositor; ? = inconclusive; nt = no result given; [ ] = another dose, or the depositor's remark. Calls follow the shape of the dose curve; as a rule, active = well fitted curve in the direction sought with a large enough effect; inconclusive = small, poorly fitted or top-dose-only effect, or another doubt; inactive = no such curve, though single readings can be large; an effect the other way counts as inactive or inconclusive. Potency is read from the fitted curve at half-maximal effect.

SMILES	JMJD2A Tudor	G9a block	GLS inhibitor	HP1b binding inh	L3MBTL1 block	BAZ2B block
C/C(=C\C(=O)c1ccc(Cl)cc1)Nc1ccc(N2CCOCC2)cc1	-6.2%	1.6%	-5.3%	37.6%	nt	0.4%
CCOc1ccc(/C=C2\SC(=O)N(c3ccc(O)cc3)C2=O)cc1OC	-8.9%	16.9%	2.7%	36.7%	nt	-12.3%
COc1cccc(NC(=O)CSc2nc3c(oc4ccccc43)c(=O)n2Cc2ccco2)c1	-9.5%	-0.9%[59 µM]	-12.8%	23.2%	nt	2.6%
COc1ccc(C(=O)NNC(=O)c2ccncc2)cc1[N+](=O)[O-]	-7.7%	-10.1%	26.8%	42.5%	nt	-1.9%
O=[N+]([O-])c1ccc(C=NNc2ccccc2)cc1	25.1µM*	nt	?	?	nt	nt
CC1=[N+](CC(=O)c2ccccc2)CCn2cccc21	-16.8%	31.6µM*	-0.9%	33.3%	2.5%	-28.8%
CC(C)(C)OC(=O)N1CCC(c2c(C(=O)N3CCN(c4ccccc4F)CC3)cnn2-c2ccccc2Cl)CC1	-26.9%	?	-1.3%	29.9%	nt	-11.1%[57.1 µM]
Cc1ccc(NC(=O)N2CCN(C(=O)c3nsc4ccccc34)CC2)cc1C	-22.4%	8.2%[59 µM]	4.2%	18.2%[57 µM]	nt	-4.3%
C/C(Cl)=C/Cn1c(SC(C)C)nc2c1c(=O)[nH]c(=O)n2C	-11.3%	?	-3.2%	-21.5%	nt	-7.5%
COC(=O)CC(c1ccc(C#N)cc1)n1c(C)ccc1C (stereo unspecified)	-19.9%	5.7%	-8.3%	14.8%	-2.7%	-18.7%
CC1CCN(S(=O)(=O)c2ccc3c(c2)c(=O)c(C(=O)NCc2cccs2)cn3C)CC1	-14.6%	-8.8%	2.2%	27.0%	6.2%	-1.7%
CN(C)c1ccc(/C=N/NC(=O)C(O)(c2ccccc2)c2ccccc2)o1	?	7.94µM*	6.2%	0.5%	-2.1%	-25.5%
CCOC(=O)c1cc(NC(=O)c2ccc(F)cc2)c(=O)n2c1oc1ccc(Cl)cc12	-3.1%	46.1%[59 µM]	0.3%	56.0%	nt	36.5%
COc1ccc(C2Nc3ccccc3NC3=C2C(=O)CC(C)(C)C3)cc1O (stereo unspecified)	12.6µM*	-16.2%	12.6µM*	-5.2%	-4.3%	-1.2%
O=C1OC(c2ccc(F)cc2)=C/C1=C\c1ccc(O)cc1	-16.3%	35.5µM*	2.3%	6.7%	3.5%	-3.8%
Cc1snc(S(=O)(=O)/C(C#N)=N/Nc2cccc(C(F)(F)F)c2)c1C#N	50.1µM*	14.1µM*	3.6%	-31.2%	nt	?
CCc1ccc(OCCCn2c(CCNC(=O)C3CCCCC3)nc3ccccc32)cc1	-16.2%[57.1 µM]	nt	nt	20.3%[57 µM]	nt	nt
CC1(C)CC(=O)C=C(Nc2ccc(O)c(C(=O)O)c2)C1	-28.6%	44.7µM*	19.4%	41.4%	-5.0%	-19.3%
O=c1c2c3c(sc2n(CCN2CCCC2)c(=O)n1Cc1ccco1)CCCCC3	79.4µM*	3.3%	15.5%	?	-5.4%	-34.8%
COc1ccc(/C=C2\SC(N3CCc4ccccc4C3)=NC2=O)cc1OC	?	12.6µM*	17.8%	?	-15.2%	-36.6%
CCCOc1ccc(N2C(=O)CC(N3CCCC(C(=O)N4CCCC4)C3)C2=O)cc1 (stereo unspecified)	0.3%	?	9.9%	52.1%	9.1%	1.0%
Cc1ccccc1C(=O)OCc1cc(=O)n2nc(C3CC3)sc2n1	-15.7%	3.8%[59 µM]	-11.2%	-8.6%	nt	-1.8%
COc1ccc(CNC(=O)C2CCN(S(=O)(=O)c3ccc4c(c3)CCCN4C(C)=O)CC2)cc1	-16.1%	7.8%[59 µM]	-1.1%	13.3%[57 µM]	nt	-2.0%
Cn1cc(Br)c(NC(=O)/C=C/C(=O)O)n1	-17.3%	0.708µM*	-0.4%	49.0%	7.1%	-11.8%
NCC1CCC(N)C(O[C@@H]2C(O)[C@H](O[C@H]3OC(CO)C(O)C(N)C3O)[C@@H](N)C[C@H]2N)O1 (stereo partly specified)	nt	-3.0%[2.33 µM]	-10.1%	nt	nt	nt
SMILES	JMJD2A Tudor	G9a block	GLS inhibitor	HP1b binding inh	L3MBTL1 block	BAZ2B block
CCN1CCN(c2cc(C)c3cc(NC(=S)N4CCN(c5ccccc5F)CC4)ccc3n2)CC1	?	44.7µM*	0.0%	-5.9%	nt	?
CC(C)Cc1nnc(NC(=O)c2cc(-c3ccccc3)nc3ccccc23)s1	-4.5%	-45.7%	-2.5%	?	-5.9%	5.4%[57.1 µM]
Cc1ccc(Nc2nc(-c3ccc(O)c(O)c3)cs2)nc1	31.6µM*	15.8µM*	?	?	-6.6%	39.8µM*
Cc1ccc(N2CC(C(=O)OCC(=O)Nc3cc(C)on3)CC2=O)c(C)c1 (stereo unspecified)	-3.8%	16.7%	-4.2%	25.5%	nt	-15.7%
Cc1ccccc1NC(=O)c1sc2nc(-c3ccncc3)ccc2c1N	1.0%	-5.2%[59 µM]	-11.0%	17.3%	nt	0.2%
COc1ccc(C(=O)[C@H]2[C@H]3C(=O)N(c4ccccc4)C(=O)[C@H]3C3C=CC=NN32)cc1 (stereo partly specified)	?	?	4.1%	-18.8%	nt	-31.4%
Cc1c(NC(=O)c2ccc(C(=O)Nc3c(C)n(C)n(-c4ccccc4)c3=O)cc2)c(=O)n(-c2ccccc2)n1C	-3.3%	-10.1%[0.501 µM]	0.3%	39.4%	-0.1%[2.29 µM]	9.7%
Cc1ccccc1OCCC(=O)OCC(=O)N(C)c1c(N)n(Cc2ccccc2)c(=O)[nH]c1=O	-29.2%	44.7µM*	-0.6%	19.6%	nt	-10.5%
CCOC(=O)CSC1=NC(=O)/C(=C/c2ccc(Br)cc2)S1	?	39.8µM*	0.0%	4.8%	nt	-9.4%
COc1ccc(C(=O)CCNc2ccc3c(c2)OCCO3)cc1	-18.8%	3.16µM*	7.4%	-5.3%	-4.8%	-26.7%
O=C(CC1C(=O)N(c2ccc(F)cc2)C(=O)N1Cc1ccc2c(c1)OCO2)Nc1ccc(Cl)cc1 (stereo unspecified)	-5.0%	3.9%[59 µM]	1.9%	39.6%	nt	0.7%
Cc1c(C)c2c(c(C)c1O)CC[C@@](C)(CCC[C@H](C)CCC[C@H](C)CCCC(C)C)O2	-13.7%	18.8%[59 µM]	2.2%	20.6%	nt	nt
CCC(Sc1ncccc1C(=O)O)C(=O)N1CCOCC1 (stereo unspecified)	5.62µM*	?	-0.4%	48.8%	8.6%	?
COc1cccc(C2=NOC(C(=O)N3CCc4ccccc4C3)C2)c1 (stereo unspecified)	-12.0%	7.94µM*	-1.6%	36.4%	18.2%	10.9%
O=C1CC(N2CCN(c3ccccc3F)CC2)C(=O)N1c1ccc(F)cc1 (stereo unspecified)	-17.7%	nt	8.9%	38.9%	nt	nt
COc1ccc(C2=CC(=O)N(Nc3ccccc3)C2=O)cc1	-23.0%	?	9.6%	-8.5%	8.6%	-22.0%
Cn1c(=O)c2c(ncn2CC(=O)N/N=C/C=C/c2ccccc2)n(C)c1=O	39.8µM*	?	8.5%	15.7%	0.2%	-1.2%
CCCOc1ccc(NC(=O)CC2C(=O)N(c3ccc(C)cc3)C(=O)N2Cc2cccc(OC)c2)cc1 (stereo unspecified)	-1.0%	-1.5%[59 µM]	-7.2%	32.3%	nt	-3.3%
